Compound activity: PubChem BioAssay, National Center for Advancing Translational Sciences (NCATS)
Lassa entry inh: blocks Lassa virus binding to or entry into cells | 300,000 tested, 1.2% active | Potency, µM (top dose mostly 37.9 µM), for the others: at the highest dose activity change, negative = inhibition, hits mostly inhibitors | Lassa virus pseudotype entry inhibition, cell reporter; calls by dose curve; tested in HEK293 cells; note: nearly all actives have a fitted effect of over 50% in size
RE007 growth inh: less growth of the S. pombe RE007 Vpr strain; S. pombe RE007 Vpr strain, BacTiter-Glo ATP luminescence, 24 h; Potency, µM (highest dose often 92.2 µM), without a hit: at the highest dose activity change, negative = less growth, hits mostly inhibitors; 360,000 tested, 0.21% active; AID 651644; active = well fitted falling curve with a large enough effect; inconclusive = small, poorly fitted or top-dose-only effect; inactive = no such curve, though single readings can be large or run the other way; note: nearly all actives have a fitted effect of over 50% in size
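Fission yeast strain RE007, carrying one chromosomally integrated HIV-1 vpr copy, was seeded at OD 0.01 in PMG+AL medium with 23 nL pinned compound. After 24 h at 30 °C and 99% humidity, viability was read by BacTiter-Glo luminescence.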
MARV entry inh: blocks Marburg virus binding to or entry into cells; Potency, µM (series often up to 37.8 µM), for the others: at the highest dose activity change, negative = inhibition, hits mostly inhibitors; 300,000 tested, 1.8% active; Marburg virus pseudotyped entry inhibition, cell reporter; calls by dose curve; tested in HEK293 cells
Sm TGR inh: inhibitors of Schistosoma mansoni thioredoxin glutathione reductase. purified TGR, DTNB reduction, TNB absorbance 405 nm. 360,000 tested, 3% active. Potency, µM (highest dose often 114 µM), inactives show at the top dose activity change, negative = inhibition, most hits filed as inhibitors; note: nearly all actives have a fitted effect of over 60% in size
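Kinetic colorimetric format: TGR-catalysed, NADPH-driven DTNB reduction monitored via TNB absorbance. Enzyme dispensed at 20 nM; compound exposure 15 min at room temperature before reaction start.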
HCV inhibitor: inhibitors of hepatitis C virus infection | Huh7.5.1 HCVcc-Cre infection, luciferase reporter, 44 h | Potency, µM (series often up to 41.8 µM), for inactives: top-dose activity change, negative = inhibition, most hits filed as inhibitors | 340,000 tested, 3.4% active | AID 651820
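After 44 h co-culture of compound, cells and HCVcc-Cre (~0.5 moi), substrate is added for 15 min at room temperature and luciferase measured over 15 sec. Cells were seeded at 1,000/well and pre-cultured 4 h.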
FMDV inh: blocks foot and mouth disease virus; FMDV antiviral cell-based qHTS; 410,000 tested, 1.2% active; Potency, µM (titrated, usually from 57.9 µM), without a hit: top-dose activity change, negative = inhibition, usual class: inhibitors; calls by dose curve; tested in HEK293T cells; note: read-out not given here; nearly all actives have a fitted effect of over 45% in size
The depositor's hits bear a star; ? = inconclusive; nt = no result shown; [ ] = dose if it differs, or a comment. Shown are actives, neighbours in structure and some others; about 7.2% of the full set was active somewhere. Unless noted, calls come from the whole dose curve; as a rule, active = well fitted curve in the direction sought with a large enough effect; inconclusive = small, poorly fitted or top-dose-only effect, or another doubt; inactive = no such curve, though single readings can be large; an effect the other way counts as inactive or inconclusive. % is set by controls: 0 for no effect and ±100 for the full control effect; potency is the fitted concentration of half-maximal effect.

SMILES	Lassa entry inh	RE007 growth inh	MARV entry inh	Sm TGR inh	HCV inhibitor	FMDV inh
CC(=Nc1ccccc1O)c1sc2ccccc2c1O	nt	?	nt	0.3%	?	9.1%
Cc1cc([N+](=O)[O-])ccc1NCc1ccc2ccccc2c1	9.3%	-9.9%	-25.0%	-1.5%	11.2µM*	nt
Cn1c(CCNC(=O)C2CC23CCN(C(=O)C2=CCCC2)CC3)nc2ccccc21 (stereo unspecified)	nt	nt	nt	nt	nt	-0.9%
O=C(NP(=O)(N1CCCC1)N1CCCC1)C1=C(N2CCOCC2)/C(=C/c2cccc([N+](=O)[O-])c2)CC1	19.9%	-15.1%	3.5%[46.1 µM]	17.8µM*	3.3%	-9.6%
COc1cc2c(cc1OC)[C@@H]1O[C@](CCCCN3C(=O)c4ccccc4C3=O)(C2)OC2=C1C(=O)CC(C)(C)C2	nt	nt	-8.8%[14.2 µM]	nt	nt	nt
O=C(O)c1ccccc1SC1CC(=O)N(c2ccc3c(c2)OCO3)C1=O (stereo unspecified)	0.6%[46.1 µM]	22.4µM*	?	2.24µM*	-10.3%	1.1%
COc1cc2cc(CNc3ccc(C)cc3)c(=O)n(CC(=O)Nc3ccc(C(C)C)cc3)c2cc1OC	1.4%[46.1 µM]	nt	nt	-29.0%	nt	9.4%
COc1ccc([N+](=O)[O-])c(S(=O)(=O)c2ccccc2)n1	7.08µM*	?	?	0.1µM*	?	31.6µM*
NC(=O)C1CCCN(Cc2ccc3c(c2)CN(Cc2cn[nH]c2-c2ccc(F)cc2)CCO3)C1 (stereo unspecified)	nt	nt	nt	nt	nt	-7.2%
COC(=O)[C@@H]1CCCN1Cc1ccc2c(c1)CN(Cc1ccc3c(c1)CCCN3C)CCO2	nt	nt	nt	nt	nt	-1.6%
CC1=Nc2ccccc2N=C(NC(=O)CSC(=S)N2CCCCC2)C1c1ccccc1 (stereo unspecified)	-5.0%[46.1 µM]	-6.8%	10µM*	22.0%	?	-12.0%
COC(=O)C1=C(c2ccccc2)c2ccccc2S(=O)(=O)N1CC(=O)Nc1ccc(F)c(F)c1	11.2µM*	nt	?	-1.3%	nt	-13.2%
O=C(Cn1ncc(Cl)c(Cl)c1=O)N1CCN(Cc2ccccc2)CC1	nt	-11.1%	nt	8.91µM*	3.55µM*	?
N#CC1=C(N)n2c(s/c(=C\c3cccs3)c2=O)=C(C#N)C1c1cccs1 (stereo unspecified)	nt	6.8%	nt	-32.7%	0.501µM*	-0.1%
CCC1CCCCN1CCCNC(=O)c1ccc2c(c1)NC(=O)CN2C (stereo unspecified)	nt	-16.7%	nt	-28.4%	16.5%	-1.1%
COc1ccccc1CN1CC2(CCN(S(C)(=O)=O)CC2)C1	nt	nt	nt	nt	nt	-4.2%
CCC(=NCc1ccco1)c1c(O)n(C)c(=O)n(C)c1=O	nt	-16.2%	nt	25.1µM*	-21.5%	-4.3%
CC(C)c1nc2ccc(C(=O)NCc3ccccc3Br)cc2o1	3.9%[46.1 µM]	nt	nt	-1.4%	nt	17.8%
Cc1ccc(-c2nn3c(-c4ccccc4C)nnc3c3ccccc23)cc1	-1.3%[46.1 µM]	nt	-4.4%[46.1 µM]	0.1%	nt	0.0%
COC(=O)[C@]1(Cc2ccccc2)N[C@H](c2ccc(-c3cccc(Cl)c3)c(OC)c2)[C@@H]2C(=O)N(C)C(=O)[C@@H]21	nt	-10.7%	nt	nt	2.24µM*	-26.9%
CN(C)c1nc(N)nc2c1ncn2C1OC(CO)CC1O (stereo unspecified)	nt	14.8%[18.4 µM]	nt	nt	nt	-13.5%
COC(=O)c1ccc(CN2C(=O)[C@@]3(CC(C)=CC[C@@H](C)O3)c3ccccc32)cc1	nt	nt	-29.1%[14.2 µM]	nt	nt	nt
Cc1cc(C)cc(C(=O)n2nc(C)c(S(=O)(=O)N3CCCCCC3)c2C)c1	-7.5%[46.1 µM]	nt	nt	-5.5%	nt	1.6%
COc1cc2c(cc1NC(=O)COC(=O)Cn1cnc3ccccc31)oc1ccccc12	2.2%	14.8%	?	-1.1%	2.24µM*	51.1%
CCOC(=O)c1cc(-c2ccc(C)cc2)n(CC(=O)Nc2ccc(OC)cc2OC)c1C	nt	nt	?	0.6%	nt	0.1%
SMILES	Lassa entry inh	RE007 growth inh	MARV entry inh	Sm TGR inh	HCV inhibitor	FMDV inh
CCC(c1nnnn1CCc1ccccc1)N(Cc1ccco1)Cc1cc2cccc(C)c2[nH]c1=O (stereo unspecified)	-11.6%	-2.7%	?	-18.7%	?	-3.1%
CC1CC(CC(=O)NNc2nc(-c3ccccc3)cs2)C(=O)O1 (stereo unspecified)	nt	12.2%	nt	-10.1%	-7.0%	0.0%
Cc1ccc(C2C3=C(NCCN=C3c3ccccc3)C(=O)N2c2ccccc2)cc1 (stereo unspecified)	?	3.6%	10.3µM*	?	?	nt
CC(C)CN(c1ccccc1)S(=O)(=O)c1nnc(NC(=O)C2CCCCC2)s1	13.5%[46.1 µM]	nt	nt	?	nt	6.6%
COc1cccc(NC(=O)Cn2c(=O)n(CCCCC(=O)NCc3ccccc3Cl)c(=O)c3ccccc32)c1	-25.3%[46.1 µM]	nt	?	-1.1%	nt	-12.6%
COc1ccc2c(c1)[C@H]1[C@H](CO2)[C@H](c2ccccc2)[C@]2(C)C(=O)N(Cc3ccc(C)cc3)CC(=O)N12	nt	4.4%	nt	nt	10µM*	-29.8%
COCC(=O)N1CCCC(C(=O)c2ccc(-c3ccccc3)cc2)C1 (stereo unspecified)	nt	-1.0%	nt	28.2µM*	-10.0%	24.0%
CC(=O)c1cccc(OCC(=O)c2cc(C)n(-c3cc(C)on3)c2C)c1	-42.9%	-3.5%	-28.6%	-28.5%	?	22.4µM*
Cc1sc(NC(=S)NC(=O)c2ccccc2)c(C#N)c1C	0.0%	5.5%	?	nt	1.4%	62.3%
O=C(Nc1ccc(Oc2ccccc2)cc1)C1CCN(c2c3c(nc4ncnn24)CCC3)CC1	20.6µM*	0.2%	?	-5.0%	25.1µM*	8.91µM*
Cc1ccc(S(=O)(=O)N2C[C@H]3n4c(=O)ccc(=O)n4C[C@H](OC(=O)NCc4ccccc4F)[C@@]3(O)C2)cc1	nt	3.2%	nt	nt	nt	20µM*
CN1C(=O)C(=Cc2ccccc2Oc2ccc(Cl)c(F)c2)C(=O)N(C)C1=O	-3.9%	-10.9%	?	31.6µM*	5.5%	?
COc1ccc(CCNC(=O)C(=O)NCC(c2cccs2)S(=O)(=O)c2ccc(F)cc2)cc1 (stereo unspecified)	?	nt	nt	-4.9%	nt	39.8µM*
COc1ccccc1NC(=O)Cn1nc(-c2ccc(Cl)cc2)c2ccccc2c1=O	1.4%	-6.2%	-26.9%[46.1 µM]	-11.7%	10µM*	2.1%
CC(C)CCN(CCC(C)C)CC(O)Cn1c2ccccc2c(=O)c2ccccc21 (stereo unspecified)	nt	0.0%	nt	28.3%	?	?
COC(=O)c1nc(NC(=O)C(C)(C)C)n[nH]1	13.4%	-6.0%	9.1%	31.6µM*	13.2%	nt
COc1ccc(C(=O)Nc2nnc(SCc3cc(=O)c4cc(C)cc(C)c4[nH]3)s2)cc1	14.5%[46.1 µM]	nt	nt	2.2%	nt	12.4%
O=C1CN(C(=O)c2ccc(Cl)c(S(=O)(=O)N3CCc4ccccc43)c2)c2ccccc2N1	?	-7.1%	3.55µM*	-24.0%	-24.3%	?
